# DT40 TDP1 no CPT: qHTS for Inhibitors of human tyrosyl-DNA phosphodiesterase 1 (TDP1): qHTS in cells in absence of CPT. Potency, µM (doses to about 46.2 µM), for inactives: at the highest dose activity change, negative = growth inhibition, usual class: inhibitors. DT40 Tdp1-/- hTDP1 cells, no CPT, ATP luminescence, 48 h. actives 15% (n = 420,000). AID 686978, 2013; further: on the % scale 0 is the no-effect control and ±100 the full control effect; nearly all actives have a fitted effect of over 55% in size
#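 Chicken DT40 Tdp1-/- cells complemented with human TDP1, screened without camptothecin (DMSO vehicle only), 400 cells/well. Compounds pin-transferred, cells incubated at 37 °C for at least 48 hr. Growth read as ATP-dependent luminescence (CellTiter-Glo, 30 min at RT).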
# HepG2 tox: qHTS for Inhibitors of TGF-b: Cytotox Counterscreen. HepG2 CAGA-GFP viability, ATP luminescence, 18 h. actives 0.76% (n = 410,000). Potency, µM (titrated, usually from 46.1 µM), for the others: at the top dose activity change, negative = cytotoxicity, usual class: cytotoxic
#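 CellTiter-Glo luminescence gave cytotoxicity after 18 hours at 37 degrees C. The cells were HepG2 CAGA-GFP in 1% FBS DMEM, stimulated with 500 pg/mL TGF-beta after compound addition. %Activity was normalised to no-cell wells (complete cell-killing) and DMSO (no toxicity), and curves were fitted and classified.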
# TGFb inhibitor: qHTS for Inhibitors of TGF-b | AID 588855, 2011 | Potency, µM (titrated, usually from 46.1 µM), for the others: top-dose activity, negative = inhibition, hits mostly inhibitors | HepG2 CAGA-GFP TGF-b/SMAD3 reporter, GFP fluorescence, 18 h; TGF-beta stimulated, 500 pg/mL final | actives 1.2% (n = 410,000); further: on the % scale 0 is the no-effect control and ±100 the full control effect; nearly all actives have a fitted effect of over 65% in size
#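 HEPG2 CAGA-GFP reporter cells (1000/well, DMEM with 1% FBS) received compounds, then recombinant TGF-beta at 500 pg/mL final for 18 hours at 37 degrees C. Per-cell GFP summed per well was normalised to unstimulated and stimulated DMSO controls before curve fitting.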
# ATXN viability: Viability Counterscreen for Primary qHTS for Inhibitors of ATXN expression. S2 cells (HEK-293 line with an ATXN2-luciferase reporter) viability, CellTiter-Fluor protease fluorescence, 24 h. Potency, µM (doses to about 56.7 µM), hits mostly cytotoxic. actives 0.49% (n = 400,000). AID 651635, 2014; further: nearly all actives have a fitted effect of over 40% in size
# ATXN2 expr inh: Primary qHTS for Inhibitors of ATXN expression; Potency, µM (titrated, usually from 57 µM), for the others: at the highest dose activity change, negative = inhibition, most hits filed as inhibitors; actives 0.72% (n = 360,000); HEK-293 ATXN2-luciferase reporter, luminescence, 24 h; AID 1745845, 2022; further: on the % scale 0 is the no-effect control and ±100 the full control effect; nearly all actives have a fitted effect of over 55% in size
#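 ATXN2-luciferase reporter cells (luciferase flanked by upstream and downstream ATXN2 gene portions) were treated 24 h at 37 °C with compounds at up to 57 uM. SteadyGlo luminescence gave expression; GF-AFC fluorescence gave viability.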
# DT40 TDP1 CPT: qHTS for Inhibitors of human tyrosyl-DNA phosphodiesterase 1 (TDP1): qHTS in cells in presence of CPT | chicken DT40 Tdp1-/-;hTDP1 cells + 20 nM CPT, ATP luminescence, 48 h | Potency, µM (top dose mostly 46.2 µM), for the others: top-dose activity change, negative = growth inhibition, hits mostly inhibitors | actives 12% (n = 420,000); further: on the % scale 0 is the no-effect control and ±100 the full control effect; nearly all actives have a fitted effect of over 55% in size
#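 Chicken DT40 Tdp1-/- cells stably complemented with human TDP1 were seeded at 400 cells/well in medium containing 20 nM camptothecin, exposed to pin-transferred compounds, and grown at 37 °C for at least 48 hr. Viability was read as ATP luminescence.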
# The depositor's hits bear a star; i = inactive; ? = inconclusive; · = no result shown; [ ] = remark or other dose. This is a sample that favours compounds with a hit; in the whole collection about 17% have one here. The call rests on the fitted dose curve; in most records, active means well fitted curve in the direction sought with a large enough effect; inconclusive means small, poorly fitted or top-dose-only effect, or another doubt; inactive means no such curve, though single readings can be large; an effect the other way counts as inactive or inconclusive. Potency means the concentration at half of the fitted maximal effect.
SMILES,DT40 TDP1 no CPT,HepG2 tox,TGFb inhibitor,ATXN viability,ATXN2 expr inh,DT40 TDP1 CPT
CCC1CCCCN1CC(=O)N1CCCc2c1c(=O)oc1ccc(OCc3ccccc3)cc21 (stereo not given),10µM*,-36%,?,?,?,15µM*
CCN(CC)c1ccc(C(=O)NCc2nc3cccnc3n2Cc2ccc(C)cc2)cc1,15µM*,-30%,?,·,·,18µM*
CC1(C)OC(=O)C2(Cc3ccccc3N3CCCC32)C(=O)O1 (stereo not given),·,-17%,-6%,·,·,·
COc1ccc(Cl)cc1NC(=O)CN(C)C(=O)Cc1ccc(-c2ccccc2)cc1,-8%,-11%,-21%,i,-9%,-17%
CC(Nc1ccc(Cl)cc1)C(=O)NN (stereo not given),10%,-5%,0%,i,-8%,-4%
CCC(C(=O)Nc1c(C)cccc1C)n1c(-c2ccc(=O)[nH]c2)nc2ccccc21 (stereo not given),-4%,·,·,·,·,0%
CCOC(=O)c1c(NC(=S)NC(C)=O)sc(C)c1C,-8%,3%,-9%,i,1%,-13%
COc1ccc(OC)c(NC(=O)/C=C/c2ccc(S(=O)(=O)N3CCOCC3)cc2)c1,?,-3%,-3%,i,-26%,26µM*
O=C(Nc1nnc(N2CCCC2)s1)Nc1cc(F)ccc1F,-22%,1%,2%,i,13%,-24%
O=C(Nc1nc2c(s1)CCCC2)c1cccc(S(=O)(=O)N2CCCc3ccccc32)c1,23µM*,-6%,?,i,-8%,26µM*
COc1cccc(C#Cc2c(C=O)n(C)c3ccccc23)c1,16µM*,-3%,?,?,-17%,16µM*
CC1=CC(C)(C)NC(=S)N1c1cccc2cc(S(=O)(=O)O)ccc12,-7%,18%,16%,i,·,-1%
Cc1cc(Oc2ccccc2)nc(C#N)n1,-16%,·,·,·,·,2%
Cc1ccc(NC(=O)Cc2ccc(Cl)c(Cl)c2)cc1S(=O)(=O)N(C)C,23µM*,-45%,?,i,-24%,?
COc1ccc(-c2nc3cc(C)c(Br)c(C)n3c2Cc2ccsc2)cc1OC,?,·,·,i,-3%,?
CCN1CCN(CCCNC(=O)c2cc3cc4ccc(OC)cc4nc3o2)CC1,?,-29%,-16%,i,-20%,-6%
O=C(CCCN1C(=O)C(c2ccccc2)Oc2cccnc21)Nc1ccc(Br)cc1F (stereo not given),21µM*,-20%,8%,i,-8%,18µM*
COc1ccc(CNC(=O)[C@H](C)N2C(=O)N3CCc4c([nH]c5ccc(OC)cc45)[C@@]3(C)C2=O)cc1,?,-27%,-26%,i,-10%,?
CN(C)S(=O)(=O)c1cccc(C(=O)N2CCN(S(=O)(=O)c3ccc4c(c3)OCCO4)CC2)c1,16µM*,-3%,-9%,i,·,?
O=C(C[C@H]1C/C=C/CC[C@@H](Cc2ccc(F)cc2)C(=O)O[C@@H](c2ccccc2)CNC1=O)NCCO,?,-7%,-1%,i,-5%,?
COc1cccc(Nc2nc3ccccc3n3nnnc23)c1,?,-13%,2%,i,30%,?
CCCN1CCN(c2ncnc3sc(C(=O)Nc4cccc(Cl)c4C)c(C)c23)CC1,21µM*,-48%,?,?,?,?
CCOc1ccc(-c2nnc3sc(-c4ccccc4OC)nn23)cc1,-6%,1%,-6%,i,-11%,-13%
CCN(CC)c1ccc(NS(=O)(=O)c2ccc3c(c2)oc(=O)n3C)c(C)c1,?,-15%,5%,i,-10%,26µM*
Cc1ccccc1CNC(=O)c1ccc2c(c1)c(C)c(C)n2C,?,-14%,-20%,·,·,?
SMILES,DT40 TDP1 no CPT,HepG2 tox,TGFb inhibitor,ATXN viability,ATXN2 expr inh,DT40 TDP1 CPT
Nc1nonc1-c1nc2ccccc2n1Cc1ccc(F)cc1Cl,21µM*,-13%,-10%,i,·,21µM*
C[C@@H]1CCCCO[C@@H](CN(C)S(=O)(=O)c2ccccc2)[C@@H](C)CN([C@H](C)CO)C(=O)c2cc(NS(=O)(=O)c3ccc(F)cc3)ccc2O1,21µM*,-30%,?,i,-9%,?
COc1cccc2[nH]c3c(N4CCC(C)CC4)ncnc3c12,18µM*,-30%,14%,i,-3%,26µM*
CCOC(=O)C1CCCN(C(=O)c2ccc3c(c2)C(C)(C)CCC3(C)C)CC1 (stereo not given),6.5µM*,-39%,14µM*,i,0%,8.2µM*
COc1ccc(S(=O)(=O)N(C)C[C@@H]2OCCCC[C@H](C)Oc3ccc(NC(=O)Nc4ccc(C(F)(F)F)cc4)cc3C(=O)N([C@H](C)CO)C[C@H]2C)cc1,7.3µM*,5%,0%,i,-5%,19%
NC(COCc1ccccc1)c1csc(Nc2ccc(C(=O)NCCO)cc2)n1 (stereo not given),?,-4%,-1%,i,-5%,?
CCc1nc2ccc(C(=O)Nc3cc(-c4ccccc4)ccc3OC)cn2c1N(C)CCCc1ccccc1,?,-33%,5%,i,-10%,?
COc1ccc(-c2nnc(NC(=O)c3ccccc3C)o2)cc1,15µM*,-32%,?,i,?,16µM*
CC(=O)c1cccc(NC(=O)COc2ccccc2C(=O)c2cc(C#N)c(=O)n(C3CCCCC3)c2)c1,12µM*,1%,0%,i,6%,?
Cc1ccc(-n2c(=O)c3c4c(sc3n(Cc3ccccc3C)c2=O)CCC4)cc1C,-11%,-5%,-10%,i,-11%,-18%
CCOc1ncccc1C(=O)NCC(c1ccco1)N1CCCCC1 (stereo not given),?,6%,-4%,i,5%,21µM*
Cc1ncc(CO)c(/C=N/NC(=O)c2ccc(O)cc2)c1O,-8%,-11%,-1%,i,-4%,1%
COCCN(CC(=O)Nc1cccc(C)c1C)C(=O)c1cc(-c2cccs2)nn1-c1ccccc1,?,-9%,-23%,?,·,?
COc1cc2sc3ccc(C#Cc4ccc(N)cc4)cc3c(=O)c2cc1OC,?,-31%,?,i,-5%,-23%

# Source: PubChem (National Center for Advancing Translational Sciences (NCATS))
